From PubChem BioAssay (Tox21) come the findings set out here.

Several values for one entry are separate records, joined by “and”; a condition that tells them apart may be missing. Equal values may be shown once. Inconclusive results are not listed. A call without a number means that no potency is given here. Some compounds were tested as several samples or in several runs, with calls that do not always agree. Activity calls are given as the source filed them. Calls come from the whole dose curve; as a rule, active = well fitted cell-killing curve with a large enough effect in the repeat runs; inconclusive = weak or mixed curves; inactive = no such curve, though single readings can be large or run the other way.
Potency is the fitted concentration of half-maximal effect.

The test can be described thus: qHTS assay for identifying genotoxic compounds that show differential cytotoxicity against isogenic chicken DT40 cell lines with known DNA damage response pathways - Rad54/Ku70 mutant cell line (AID 743015). Note: nearly all actives have a fitted effect of over 60% in size. The settings on record: DT40 Rad54/Ku70 mutant viability, CellTiter-Glo, 40 h; series mostly up to 66.8 µM. The source says:
National Center for Advancing Translational Sciences [NCATS]
NIH Chemical Genomics Center [NCGC]
U.S. Environmental Protection Agency [EPA]
National Institutes of Environmental Health Sciences [NIEHS]
National Toxicology Program [NTP]
U.S. Food and Drug Administration [FDA]
DNA repair pathways play a critical role in cellular homeostasis by repairing DNA damage induced by endogenous processes and xenobiotics. Isogenic chicken DT40 cell lines deficient in different DNA repair pathways can be used to identify genotoxic compounds and aid in characterizing the nature of the DNA damage induced. Two DNA repair-deficient cell lines with disrupted genes, Rad54/Ku70 or Rev3, were used to screen the Tox21 10K compound library. Possible genotoxicity was based on the presence of a significant increase in cytotoxicity in one or more of the DNA repair-deficient cell lines compared to that observed in the parental DNA repair-proficient cell line. CellTiter Glo viability assay (Promega, Madison, WI) was used to measure cell viability in these cells after compound treatment. This assay includes the data from the Rad54/Ku70 mutant cell line.
Tox21 Assay Protocol Summary:
300 DT40 mutant cells in 5 uL/well were dispensed into white, solid-bottom 1536-well plates using a Multidrop Combi (ThermoFisher Scientific, Waltham, MA) dispenser. After the assay plates were incubated at 37 C/5% CO2 for approximately 0.5 hour, 23 nL of compounds dissolved in DMSO, positive controls or DMSO only was transferred into the assay plate by a pintool work station (Kalypsys, San Diego, CA). The assay plates were incubated at 37 C/5% CO2 for 40 hours. After 5 uL per well of CellTiter-Glo reagent was added into each well of the assay plates, the plates were incubated for 30 min at room temperature and the luminescence intensity of the plates was measured using a ViewLux (PerkinElmer, Shelton, CT) plate reader.
On the technique in general: qHTS replaces the single test concentration by a dilution series.
Take `CC(C)(c1cc(Br)c(OCC(Br)CBr)c(Br)c1)c1cc(Br)c(OCC(Br)CBr)c(Br)c1` (stereo not given): the Potency result was “inactive”.

`Cc1ccc(C(C)C)cc2c(C)ccc1-2`: the Potency entry was “inactive”. Next, `CN1CCN2c3ccccc3Cc3ccccc3C2C1` (stereo not given): 21.1 µM (active); `C=CCn1c(=O)n(CC=C)c(=O)n(CC=C)c1=O`: “inactive”.

With `CCOC(=O)c1ccc(C2CCC(NC[C@H](O)COc3ccc(O)c(NS(C)(=O)=O)c3)CC2)cc1` (stereo not given in full), the Potency was 0.113 µM (active). Then `Cc1ccc(-c2ccccc2)cc1`, with “inactive”; and `O=C(O)CCN(C1(C(=O)NO)CCCC1)S(=O)(=O)c1ccc(Oc2ccc(F)cc2)cc1`, with “inactive”. Consider `O=C1C(c2[nH]c3ccc(S(=O)(=O)O)cc3c2O)=Nc2ccc(S(=O)(=O)O)cc21`, for which the Potency result is “inactive and 30.6 µM (active)”.

Consider `O[C@@H]([C@H](O)[C@H](O)CBr)[C@H](O)CBr`, for which the Potency result is “inactive”. In the case of `O=c1[nH]c(=O)n([C@H]2C[C@H](O)[C@@H](CO)O2)cc1F`, the Potency was 0.0019 µM (active). Regarding `c1ccc(C(O[C@@H]2CCCN(CCc3ccc4c(c3)OCO4)C2)c2ccccc2)cc1`, the Potency was 30.6 µM (active). `CCCCCCCC/C=C\CCCCCCCCN`: the Potency entry is “inactive”.

Turning to `CCC(CC)C(C)CCOC(C)=O` (stereo not given), the Potency entry is “inactive”. Turning to `CC(=O)Oc1cc2c(s1)CCN(C(C(=O)C1CC1)c1ccccc1F)C2` (stereo not given), the Potency result is “inactive”. As for `CC(=O)CC(=O)Nc1ccc(S(=O)(=O)O)cc1`, the Potency entry was “inactive”.

Regarding `O=[N+]([O-])c1ccc(F)c(Cl)c1`, the Potency entry is “inactive”. `CC(C(=O)O)c1ccc2c(c1)[nH]c1ccc(Cl)cc12` (stereo not given): the Potency result is “inactive”.

As for `FC(F)(F)c1cccc(Cl)c1`, the Potency result was “inactive”.

With `ClCCl`, the Potency result was “inactive”. In the case of `O=C(/C=C/c1ccc(O)c(O)c1)O[C@@H](C(=O)O)[C@@H](OC(=O)/C=C/c1ccc(O)c(O)c1)C(=O)O`, the Potency entry was “inactive”. As to `CCCCCCCCCCCCCCCC[N+](C)(C)CC`, the Potency is 473 nM (active) and 866 nM (active).

Turning to `C#C[C@]1(OC(C)=O)CC[C@H]2[C@@H]3CCC4=C[C@@H](OC(C)=O)CC[C@@H]4[C@H]3CC[C@@]21C`, the Potency is 10.6 µM (active) and 11.9 µM (active).

On to `CNc1ccc([N+](=O)[O-])cc1`, for which the Potency was 68.7 µM (active).

As to `C=C(CC)C(=O)c1ccc(OCC(=O)O)c(Cl)c1Cl`, the Potency is 29.8 µM (active) and 48.2 µM (active). For `CCCCOC(=O)CC`, the Potency result was “inactive”. For the compound `C[C@H]1NCc2cc(-c3ccc4c(=O)c(C(=O)O)cn(C5CC5)c4c3OC(F)F)ccc21`, the Potency entry is “inactive”.

Regarding `Cc1cc(C(C#N)c2ccc(Cl)cc2)c(Cl)cc1NC(=O)c1cc(I)cc(I)c1O` (stereo not given), the Potency is 26.6 µM (active). Next, `COc1cc(/C=C/c2ccccc2)oc(=O)c1`: “inactive”. Regarding `COc1ccc2cc1Oc1ccc(cc1)C[C@H]1c3c(cc4c(c3Oc3cc5c(cc3OC)CCN(C)[C@@H]5C2)OCO4)CCN1C`, the Potency was 8.41 µM (active). As for `CCC(C)n1ncn(-c2ccc(N3CCN(c4ccc(OC[C@H]5CO[C@](Cn6cncn6)(c6ccc(Cl)cc6Cl)O5)cc4)CC3)cc2)c1=O` (stereo not given in full), the Potency is 0.596 µM (active). Next, `CC/C=C\CCCCCO`: “inactive”; `CCn1c2ccccc2c2cc([N+](=O)[O-])ccc21`: 54.5 µM (active); `O=C(O)c1cc(-c2ccc(F)cc2F)ccc1O`: “inactive”.

As for `C=C(C)C(=O)OCCCCCCCCCC`, the Potency entry is “inactive”. Consider `COC(=O)Nc1nc2ccc(C(=O)c3ccccc3)cc2[nH]1`, for which the Potency is 0.403 µM (active). As for `COc1ccc(NC(=O)CC(C)=O)cc1`, the Potency result is “inactive”. Next, `COC1=C(OC)C(=O)C(CCCCCCCCCCO)=C(C)C1=O`: 10.6 µM (active); `O=C(c1ccc(O)c(O)c1)c1ccc(O)cc1O`: 8.62 µM (active); `Cc1c(C)c([N+](=O)[O-])c(C(C)(C)C)c([N+](=O)[O-])c1C`: “inactive”. Then `CCCCCCC1CCCC(=O)O1` (stereo not given), with “inactive”.
